Results: PubChem BioAssay (NCI)
Compounds without any hit were thinned out: in the full panel of roughly 83,000, 20% have a hit.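 The endpoint reported here, percent growth, reads 100 for growth as untreated, 0 for no net growth and -100 for all cells dead.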 A number with no mark means an inactive call. Calls of active or inactive are those of the source. The calls were made as follows: active = growth percent below 10; inactive = the rest.

How the values were obtained:
Test in all cases: NCI-60 one-dose screen, 48 h (100 = growth as untreated, 0 = no growth, -100 = all killed)
Details in all cases: 10 µM unless noted
NCI-H23 lung = tested on: NCI-H23 lung
NCI-H226 lung = tested on: NCI-H226 lung
NCI-H322M lung = tested on: NCI-H322M lung
HOP-62 NSCLC = tested on: HOP-62 NSCLC
NCI-H460 lung = tested on: NCI-H460 lung
HOP-92 NSCLC = tested on: HOP-92 NSCLC
NCI-H522 lung = tested on: NCI-H522 lung
A549/ATCC NSCLC = tested on: A549/ATCC NSCLC
786-0 renal = tested on: 786-0 renal
DU-145 prostate = tested on: DU-145 prostate
K-562 leukemia = tested on: K-562 leukemia
MALME-3M melanoma = tested on: MALME-3M melanoma
MDA-MB-231 breast = tested on: MDA-MB-231 breast
RXF 393 renal = tested on: RXF 393 renal
SF-268 CNS = tested on: SF-268 CNS
SF-295 CNS = tested on: SF-295 CNS
SF-539 CNS = tested on: SF-539 CNS
UACC-257 melanoma = tested on: UACC-257 melanoma
M14 melanoma = tested on: M14 melanoma
COLO 205 colon = tested on: COLO 205 colon

SMILES | growth (NCI-H23 lung) | growth (NCI-H226 lung) | growth (NCI-H322M lung) | growth (HOP-62 NSCLC) | growth (NCI-H460 lung) | growth (HOP-92 NSCLC) | growth (NCI-H522 lung) | growth (A549/ATCC NSCLC) | growth (786-0 renal) | growth (DU-145 prostate) | growth (K-562 leukemia) | growth (MALME-3M melanoma) | growth (MDA-MB-231 breast) | growth (RXF 393 renal) | growth (SF-268 CNS) | growth (SF-295 CNS) | growth (SF-539 CNS) | growth (UACC-257 melanoma) | growth (M14 melanoma) | growth (COLO 205 colon)
CN(C)CCCC1(c2ccc(F)cc2)OCc2cc(-c3ccc(C(F)(F)F)nc3)ccc21 (stereo not given) | 80.6% | 90.6% | 84.7% | 83.3% | 72.9% | 51.1% | 74.7% | 71.4% | 72.7% | 83.6% | 13.5% | 34.9% | 72.6% | 45.1% | 73.7% | 81.2% | 80.8% | -31.8% (active) | 13.8% | –
N#CC1C(=N)Cc2ccccc2-c2ccccc21 (stereo not given) | 57.1% | 77.8% | 78.5% | 57.6% | 27% | 49.6% | 8.86% (active) | 42.1% | 65.6% | 75.8% | 16% | – | 57.2% | 58.4% | 61% | 49% | 63.4% | 51.5% | 16.2% | –
O=c1[nH]c(=S)[nH]c2nc[nH]c12 | 88.6% | 99.8% | 118% | 86.9% | 112% | 108% | 100% | 99.1% | 91.6% | 107% | 89.2% | 112% | 109% | 79.5% | 97.9% | 106% | 105% | 96.6% | 90.7% | –
COC(=O)C(N)CSC(c1ccccc1)(c1ccccc1)c1ccccc1 (stereo not given) | 45.5% | 77.6% | 9.37% (active) | 44.6% | 8.85% (active) | 55.1% | -43.6% (active) | 31.3% | 53.7% | -24.3% (active) | – | 31.8% | 3.44% (active) | 1.07% (active) | 28.4% | – | -11.7% (active) | – | -6.93% (active) | 1.18% (active)
CC/C=C\C[C@H]1CC=C2C(=O)C=C[C@@H]2CC=CCCCC(=O)O[C@@H](CCCCC)CC=C2C(=O)C=C[C@@H]2CC=CCCCC(=O)O[C@@H](CCCCC)CC=C2C(=O)C=C[C@@H]2CC=CCCCC(=O)O[C@@H](CCCCC)CC=C2C(=O)C=C[C@@H]2CC=CCCCC(=O)O1 | 4.69% [7.9 µM] (active) | 74.6% [7.9 µM] | 85.7% [7.9 µM] | 8.97% [7.9 µM] (active) | 30.4% [7.9 µM] | 7.82% [7.9 µM] (active) | -16.2% [7.9 µM] (active) | 39% [7.9 µM] | 23% [7.9 µM] | 20.4% [7.9 µM] | 7.46% [7.9 µM] (active) | 26.2% [7.9 µM] | -11.1% [7.9 µM] (active) | -4.76% [7.9 µM] (active) | 12.5% [7.9 µM] | 53.7% [7.9 µM] | 1.99% [7.9 µM] (active) | 54.4% [7.9 µM] | -3.08% [7.9 µM] (active) | –
C/C(=N\Nc1cc(C)c2cc(C)ccc2n1)c1ccccn1 | 10.2% | -5.19% (active) | -9.38% (active) | 10.1% | -68.7% (active) | -11% (active) | -93.5% (active) | 1.9% (active) | -73.3% (active) | 21% | -40.8% (active) | – | -89.1% (active) | -88.2% (active) | -4.43% (active) | – | -92.4% (active) | -73.5% (active) | -82.9% (active) | -99.9% (active)
